# ChEMBL document CHEMBL3433997, “St. Jude Leishmania screening dataset” (2016)
# Target: Glucose transporter (Leishmania mexicana) (UniProt O61059)
# Assay: ST_JUDE_LEISH: Cytotoxicity at 2uM final concentration against transgenic Leishmania Mexicana promastigotes LmGT2 that are glucose transport deficient and complemented with the L. Mexicana glucose transporter 2. Activity is measured by DNA content using SYBR green in vitro
# Type: functional
row,SMILES,inhibition [%]
1,COc1ccc2nccc([C@@H](O)CN3CCC(NC(=O)/C=C/c4cc(F)cc(Br)c4)CC3)c2c1,-0.22
2,Cc1ccc(NC(C)C(=O)Nc2ccccc2)cc1S(=O)(=O)N1CCCCCC1 (stereo not given),9.12
3,N#Cc1cccc(CN2CCCN(Cc3cccc(C(=O)Nc4ccc(Cl)cc4)c3)CC2)c1,0.64
4,CC(Cc1ccc(NC(=O)c2ccc(CC(C)NCc3ccc(Cl)cc3)cc2)cc1)NCCc1cccc(Cl)c1 (stereo not given),1.33
5,Cc1cccc(Nc2nc3nonc3nc2Nc2cccc(Cl)c2Cl)c1C,7.5
6,CN(C)Cc1ccc2nc(-c3cccc(Cc4cc(Cl)ccc4OCc4ccc(Cl)cc4F)n3)[nH]c2c1,-1.22
7,N=C1N=C(N)NCN1OCc1ccc(Cl)c(Cl)c1,-0.31
8,COc1cccc(C2=CC(C)(C)Oc3cc(OCCN(C)C)ccc32)c1,4.3
9,Nc1nc(NCC2CCC(CNS(=O)(=O)c3cccc4ccccc34)CC2)nc2ccccc12 (stereo not given),1.21
10,CN1CCC(NCc2cccc(-c3cccc(S(=O)(=O)NCc4ccccc4)c3)c2)CC1,2.47
11,O=C(NC(=S)NCc1ccncc1)c1ccccc1,1.6
12,NC1=NC(c2ccccc2)(c2ccccc2)C(=O)N1CCCCc1ccccn1,-2.5
13,CC(=O)N(Cc1nc(-c2cc(C(F)(F)F)cc(C(F)(F)F)c2)cs1)c1c(C)cccc1C,4.36
14,C=CCC(C(=O)Nc1ccnc2ccc(OC)cc12)C1CCN(CCCCCCC)CC1 (stereo not given),0.87
15,COCCNCC(O)Cn1c2ccc(Cl)cc2c2cc(Cl)ccc21 (stereo not given),-0.53
16,Cc1cc(-c2nc3ccc(N4CCN(C)CC4)cc3[nH]2)nn1Cc1cc(Cl)ccc1OCC(C)C,0.44
17,CC1CC(C)CN(S(=O)(=O)c2cc(C(=O)Nc3cccc([N+](=O)[O-])c3)ccc2Br)C1 (stereo not given),5.14
18,Nc1nccc2ccc(Oc3ccncc3)cc12,4.2
19,Cc1cc(N[C@@H](Cc2ccccc2)C(=O)Nc2ccccc2)nc(NCCc2ccc(F)cc2)n1,1.86
20,CCOc1cc2ncnc(Nc3ccc(OCc4c(F)cccc4F)c(OC)c3)c2cc1OCC,0.2

row,SMILES,inhibition [%]
1,Fc1cccc(COc2ccc(Nc3ncnc4sc(C#CCNC5CCCC5)cc34)cc2Cl)c1,2.47
2,O=C(Nc1cccc(CN2CCCN(Cc3ccccc3)CC2)c1)c1cc2ccccc2s1,-4.49
3,CCc1c(CCNC/C=C/C=C/CNCCc2ccc(OC)c(OC)c2CC)ccc(OC)c1OC,1.71
4,Oc1cccc(-c2nc(-c3ccccc3)c(-c3ccc4oc5ccc(-c6[nH]c(-c7cccc(O)c7)nc6-c6ccccc6)cc5c4c3)[nH]2)c1,2.11
5,CCOc1ccc(C(C)NC(=O)Cc2ccccc2F)cc1OCC (stereo not given),-0.15
6,O=C(Nc1ccc([N+](=O)[O-])cc1)Nc1cc(OCC(F)(F)F)cc(OCC(F)(F)F)c1,4.56
7,COc1cc2nc(N3CCC(CNC(=O)c4ccc(-c5ccc(C(=O)N(C)C)cc5OCCN(C)C)cc4)CC3)nc(N)c2cc1OC,0.37
8,CCCc1ccc(NC(=O)c2ccc(CN3CCCN(Cc4cccc(O)c4)CC3)cc2)cc1,3.95
9,COc1cc2nc(N3CCC(CCCC4CCNCC4)CC3)nc(NCc3ccccn3)c2cc1OC,57.1
10,CC(C)c1ccc(NC(=O)c2cccc(CN3CCCN(Cc4cccc(O)c4)CC3)c2)cc1,7.67
11,Cc1c(C(=O)C2CC2CN2CCC(N3CCCCC3)CC2)sc2ccccc12 (stereo not given),2.09
12,COc1ccc(CC2(c3ccc(F)cc3)N=C(N)N(CCCc3ccc4c(c3)OCO4)C2=O)cc1 (stereo not given),5.39
13,O=C(c1ccco1)N1CCN(c2nc(-c3ccc(Cl)cc3)nc3ccccc23)CC1,4.42
14,CN(C(=O)/C=C/c1c(Cl)cccc1Cl)C1CCN(CCCCCNC(=O)/C=C/c2ccc(Cl)c(Cl)c2)CC1,1.38
15,O=C(Nc1cc(C(F)(F)F)ccc1N1CCOCC1)C(Cl)(Cl)Cl,9.48
16,Cc1cccc2nc(-c3cccc(-c4ccc(NC(=O)c5ccoc5)cc4)c3)[nH]c12,-1.09
17,CCOc1cc(C)ccc1C1CCN(CCCCNC(=O)c2nc(-c3ccc(C(F)(F)F)cc3)[nH]c2C)CC1,-0.05
18,CC(C)CC(=O)N1CCNC[C@@H]1C(=O)NCc1ccc(Cl)c(Cl)c1,3.02
19,O=C(Nc1ccc(OC2CCN(Cc3ccc(F)cc3)C2)c(Cl)c1)c1cccs1 (stereo not given),0.55
20,COc1cccc(C=CC(=O)N(CCN)Cc2ccccc2)c1,7.33
